Screens as filed in PubChem BioAssay.
Rows were chosen to be rich in hits. Some 1.7% of all compounds tested hit in one or more screens of this group.
hERG WT inh – blocks the wildtype human KCNH2 potassium channel; U2OS, BacMam KCNH2, thallium flux FluxOr; hits give low values; Q12809; 0.37% of 340,000 active; activity change, % at 1.84 µM;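 active = maximum activity change below -70%; inconclusive = maximum activity change between -70% and -50%; inactive = maximum activity change above -50%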
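U2OS cells were transduced with wild-type KCNH2 virus (2.03 x 10^8 / mL) for 4 h at room temperature, then cultured overnight at 37 C. Thallium flux was read with FluxOr dye. Rate constants were normalized to DMSO controls.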
TRPML1 blocker – human mucolipin-1 channel inhibition; TRPML1-inducible cells, Ca2+ dye fluorescence, FDSS; hits give low values; inhibition of EC80 agonist-evoked calcium signal; Q9GZU1; 0.02% of 390,000 active; activity change, negative = inhibition, % (no concentration beside the values); in the data active = activity change below about -50%; inconclusive = between about -30% and that limit;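 note: stimulus is agonist 54-4 at its EC80 concentration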
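Calcium fluorescence in TRPML1-DL cells induced overnight with Tet: a 110 s read after compound pin addition, then a 110 s antagonist read after challenge with 54-4 at 4 uM final (EC80).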
KCNH2 3.1 inh – inhibitors of human KCNH2 3.1 potassium channel isoform; U2OS KCNH2 3.1, thallium flux FluxOr; hits give low values; activity change, % (tested at about 1.8 µM); 0.95% of 340,000 active; AID 720553;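 active = maximum activity change below -70%; inconclusive = maximum activity change from -70% to -50%; inactive = maximum activity change above -50%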;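 note: thallium influx rate constant from kinetic fluorescence after stimulation buffer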
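We transduce U2OS cells with the mutant 3.1 virus, culture them overnight, load FluxOr with Red40 quencher for 45 min, then add stimulation buffer and read kinetically for 2 min to derive a normalized rate constant.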
TRPML1 ag – activates the human TRPML1 channel; Q9GZU1; TRPML1-expressing cells, Ca2+ dye fluorescence, FDSS; activation, % (test concentration not listed); 0.12% of 410,000 active; in the data active = activation above about 50%; inconclusive = mostly about 30% to 49%
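Kinetic FDSS Ca2+ read in Tet-induced TRPML1-DL cells (ABD Ca8 dye plus quencher, 45-90 min RT loading): baseline, then compound, then 110 s agonist window; EC80 agonist 54-4 at 4uM final added afterwards for a 110 s antagonist window.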
TRHR ag – agonists of human TRH receptor; P34981; TRHR cells, calcium flux fluo-8, FDSS agonist mode; activation, % at 2 µM; 0.18% of 360,000 active; in the data active = activation above about 30%
Target sequence (P34981 whole entry, looked up): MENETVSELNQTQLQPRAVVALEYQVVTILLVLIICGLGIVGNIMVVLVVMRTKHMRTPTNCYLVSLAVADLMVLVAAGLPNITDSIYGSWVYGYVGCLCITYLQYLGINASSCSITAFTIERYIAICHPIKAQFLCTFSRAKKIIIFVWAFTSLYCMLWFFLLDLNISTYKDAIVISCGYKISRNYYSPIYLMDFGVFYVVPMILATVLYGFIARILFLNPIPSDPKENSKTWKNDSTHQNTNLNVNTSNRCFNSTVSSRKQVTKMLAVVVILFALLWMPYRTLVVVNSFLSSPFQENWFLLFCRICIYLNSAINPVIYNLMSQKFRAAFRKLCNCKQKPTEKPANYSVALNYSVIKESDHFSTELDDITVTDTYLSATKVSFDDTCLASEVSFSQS
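Steps: seed TRHR cells overnight; add fluo-8 no-wash Ca dye, RT 30 min–1.5 h; record 10 s baseline; pin-transfer compounds; monitor fluorescence 1 cycle/s for the agonist window. Calcium increases flag candidate agonists.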
TRHR PAM – TRH receptor (human) allosteric enhancement | 0.66% of 360,000 active | P34981 | enhancement, % at 2 µM | TRHR cells, fluo-8 calcium fluorescence, EC20 TRH enhancement; in the data active = enhancement above about 30%
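Enhancer read-out: after compound pinning and an initial kinetic agonist-mode read, an EC20 of TRH (10 nM final) was injected and fluo-8 calcium signal (Ex 480/Em 530) followed at 1 s/cycle for 100 cycles in TRHR-expressing cells.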
Numbers stand for hits; – = inactive; ? = inconclusive; · = no result given.

SMILES	hERG WT inh	TRPML1 blocker	KCNH2 3.1 inh	TRPML1 ag	TRHR ag	TRHR PAM
COc1ccc2cc(C3(C)NC(=O)N(CC(=O)N4CCCCC4)C3=O)ccc2c1 (centres undefined)	–	–	–	–	·	·
CCCCCCc1cc2cc(-c3nnc(-c4ccccc4O)o3)c(=O)oc2cc1O	–	–	–	?	147	51
CCc1ccc(N2CC(C(=O)Nc3ccc4c(c3)OCO4)CC2=O)cc1 (centres undefined)	–	–	–	–	–	–
CCN(CCCNC(=O)Cn1ncc2c(=O)oc3ccccc3c21)c1cccc(C)c1	-165	–	-180	–	–	–
O=C(O)CC/C(=N/NC(=O)CNC(=O)c1ccc2c(c1)OCCO2)c1ccccc1	–	–	–	–	–	–
Cc1ccc(NS(=O)(=O)c2cccc(C(=O)NC3CCN(Cc4ccccc4)CC3)c2)c(C)c1	–	–	-102.2	–	·	·
CCOc1ccc(Nc2nc(N)c([N+](=O)[O-])c(N3CCOCC3)n2)cc1	–	–	–	–	–	38
CSc1nsc(SC)c1NC(=O)Nc1ccccc1C	–	–	-84	–	–	–
O=C(NCCc1ccccc1)c1cc(-c2ccccc2)nc2n[nH]c(-c3ccccc3)c12	·	–	·	–	–	–
Clc1cccc(OCCCCCN2CCOCC2)c1	–	–	–	–	–	–
COc1ccc(CCNC(=O)c2cc(S(=O)(=O)N(C)C)ccc2N2CCCC2)cc1	–	–	–	–	–	–
CN(C(=O)c1ccoc1)c1ccccc1I	·	–	·	–	·	·
CCN(CC)CCN1C(=O)C(=O)/C(=C(/O)c2c(C)[nH]c(C(=O)OC)c2C)C1c1ccco1 (centres undefined)	–	–	–	–	–	30
COc1ccc(C[C@H]2CN3C(=NC[C@@H]3C(C)C)N2CCNC(=O)c2ccc(C)c(Br)c2)cc1	-114	–	-100	–	–	–
CCN1CCN(C(c2ccc(OC)cc2)C(O)C(=O)c2c[nH]c3ccccc23)CC1 (centres undefined)	-104	–	-99	–	–	–
O=c1oc2c(CN3CCCCC3)c(O)ccc2cc1-c1nc2ccccc2[nH]1	–	–	–	–	261	40
CC(NC(=O)c1cc2c(=O)n(C)c3ccccc3c2n1C)c1ccc2c(c1)OCCO2 (centres undefined)	-125	–	–	–	·	·
CCc1cccc(NC(=O)Cn2c(C(=O)OC)cc3occc32)c1	·	–	·	–	–	36.5
Cc1ccc(C)c(N2CCN(c3nc4ccccc4n4nnnc34)CC2)c1	·	–	·	–	–	–
Cc1[nH]c2ccccc2c1/C=C/C(=O)c1ccccc1	–	–	-86	–	–	–
CN(C(=O)CSc1nc2ccccc2[nH]1)C1CCS(=O)(=O)C1 (centres undefined)	–	–	–	–	–	–
CCc1ccc(NC(=O)C(=O)NCCN2CCN(Cc3ccc([N+](=O)[O-])cc3)CC2)cc1	-91.5	–	-105.5	–	–	–
CC1Nc2ccccc2C(=O)N1NS(C)(=O)=O (centres undefined)	–	–	–	–	–	33
O=C(Nc1cc(Cl)ccc1Oc1ccccc1)C1=COCCO1	–	–	-74	–	–	–
O=S(=O)(c1ccc(C(F)(F)F)cc1)N1CCN(S(=O)(=O)c2ccc3c(c2)OCCO3)CC1	·	·	·	·	–	–
SMILES	hERG WT inh	TRPML1 blocker	KCNH2 3.1 inh	TRPML1 ag	TRHR ag	TRHR PAM
COc1ccc(C(=O)COC(=O)c2nc3nccc(C)n3n2)cc1F	–	–	–	–	–	–
CC(=O)Nc1ccc(S(=O)(=O)Nc2cccc(-c3cn4c(n3)SCC4)c2)cc1	–	–	–	–	–	–
O=C(NCCCc1cnc[nH]1)NCCCN(Cc1ccc(Cl)cc1)c1ccc(Br)cn1	·	·	·	–	·	·
COc1ccc(C(=O)C2CCCN(Cc3cn(C)nc3-c3ccccc3)C2)cc1F (centres undefined)	–	–	-71	–	–	–
OC(CSc1ccccc1)CN1CCN(c2ccc(Cl)cc2)CC1 (centres undefined)	–	–	-86	–	·	·
O=C(c1cc(Br)c(Br)s1)N1CCOCC1	-201.0	–	–	–	–	–
C=CCSc1nc2c(N)ncnc2n1C1OC(CO)C(O)C1O (centres undefined)	–	–	–	–	·	·
Cc1cc(NS(=O)(=O)c2cn(C)nc2C)no1	-135	–	–	–	–	–
Cc1ccc(C(=O)NCc2ccc(N3CCN(C(=O)OC(C)(C)C)CC3)cc2)cc1	–	–	-117	–	–	–
O=S(=O)(c1ccc2c(c1)OCCO2)N1CCN(S(=O)(=O)c2ccc(Cl)cc2F)CC1	·	·	·	·	–	–
Cc1ccccc1C(=O)c1cccn1CC(=O)NCCCN1CCCCC1	–	–	–	–	–	–
Nc1ccc(N2CCN(c3ncc(C(F)(F)F)cc3Cl)CC2)c(C(F)(F)F)c1	·	–	·	–	–	–
O=C(c1ccc(Cl)cc1)c1c[nH]c(C(=O)NNc2ccccc2)c1	–	–	–	–	–	–
FC(F)(F)c1ccc2c(c1)[nH]c(=S)n2C1CC1	-161.6	–	-200.7	–	–	–
Cc1ccc(-c2onc(C)c2C)cc1S(=O)(=O)Nc1cccc(Cl)c1C	·	–	·	–	–	–
Cc1ccc(NC(=O)c2c(C)oc3ncn(C)c(=O)c23)cc1F	·	–	·	–	–	–
O=C(COC(=O)c1cnccn1)Nc1ncc(Cl)cc1Cl	–	–	–	–	–	–
O=C(COc1ccccc1[N+](=O)[O-])Nc1ccc(NC(=O)c2cc3ccccc3o2)cc1	–	–	-119	–	–	–
Cc1ccc(-n2ncc3c2CC(C)(C)CC3NC(=O)CCN2CCCO2)cc1 (centres undefined)	–	–	–	–	–	–
COc1ccc2c(c1)[C@H]1[C@H](CO2)[C@H](c2ccccc2)[C@]2(C)C(=O)Nc3ccc(Br)cc3C(=O)N12	–	–	-86	–	·	·
CCOc1cc(C(=S)N2CCCCC2)ccc1OS(=O)(=O)c1ccc(Cl)cc1	–	–	-114	–	–	–
CCc1cccc(C)c1NC(=O)CC1Oc2ccc(C)cc2NC1=O (centres undefined)	–	–	–	–	–	–
O=C(Nc1ccn(CCCN2CCN(c3ccccc3)CC2)c(=O)n1)OCc1ccccc1	–	·	-72	·	·	·
Cc1ccc(-n2ncc3c(=O)n(CC(=O)Nc4cccc(Cl)c4)cnc32)cc1C	–	–	-82.9	–	–	–
Nc1nc(N)c2[nH]cnc2n1	–	·	-92	·	·	·
